Results from PubChem BioAssay (Tox21).
Results filed as inconclusive are left out. Calls of active or inactive are those of the source. Unless noted, the call rests on the fitted dose curve; in most records, active means well fitted curve in the direction sought with a large enough effect in the repeat runs; inconclusive means weak or mixed curves; inactive means no such curve, though single readings can be large; an effect the other way counts as inactive or inconclusive.

Tests used:
[1] = qHTS assay to identify small molecule antagonists of the estrogen related receptor (ERR) signaling pathway from Tox21 library - cell viability counter screen (AID 1224834); further: nearly all actives have a fitted effect of over 30% in size; further: potency means the concentration at half of the fitted maximal effect
Method in brief: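 Cytotoxicity of test substances is gauged in the same ERR cells used for the antagonist screen, after 17.5 h of compound treatment at 37 C, by CellTiter-Fluor fluorescence measured after 30 min.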

[2] = qHTS assay to identify small molecule agonists of the constitutive androstane receptor (CAR) signaling pathway - cell viability counter screen (AID 1224836); further: series mostly up to about 92 µM; nearly all actives have a fitted effect of over 45% in size
Method in brief: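 23 h treatment, 37 C, 5% CO2. Cell line: HepG2 stably expressing hCAR with a CYP2B6-2.2kb construct. Co-treatment: PK11195, 0.75 uM final. Read-out: CellTiter-Fluor fluorescence intensity.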

[3] = qHTS assay to identify small molecule antagonists of the constitutive androstane receptor (CAR) signaling pathway - cell viability counter screen (AID 1224837); further: series mostly up to about 92 µM; nearly all actives have a fitted effect of over 45% in size
Method in brief: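 Multiplexed cytotoxicity read-out for the CAR antagonist screen: double-stable HepG2-CYP2B6-hCAR cells co-treated with 50 nM CITCO (final) and compound over 15 concentrations, incubated 23 hr, then assessed by CellTiter-Fluor fluorescence.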

[4] = qHTS assay to identify small molecule antagonists of the estrogen related receptor signaling pathway with the pleiotropic PPARgamma coactivator (PGC) from Tox21 10K library - cell viability counter screen (AID 1224840; active means well fitted cell-killing curve with a large enough effect in the repeat runs, not every such curve was filed as active; further: nearly all actives have a fitted effect of over 40% in size)
Method in brief: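 Step one, plate 2,000 PGC/ERR cells per well; step two, incubate 6 h at 37 C/5% CO2; step three, pin-transfer compounds; step four, incubate 17.5 h; step five, add CellTiter-Fluor and read fluorescence after 30 min.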

[5] = qHTS assay to identify small molecule agonists of the hypoxia (HIF-1) signaling pathway - cell viability counter screen (AID 1224844; calls by dose curve; further: nearly all actives have a fitted effect of over 50% in size; further: potency means the concentration at half of the fitted maximal effect)
Method in brief: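 Tox21 10K compounds were added to HRE-bla ME-180 cells (0.5% dialyzed FBS) and incubated 17 hrs at 37C; ATP-based CellTiter-Glo luminescence then reported cell viability in the same wells.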

[6] = qHTS assay to identify small molecule agonists of H2AX (AID 1224845; active means well fitted activation curve with a large enough effect in the signal ratio in the repeat runs, not every such curve was filed as active; the % refers to the signal ratio)
Method in brief: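 Phospho-H2AX Ser139 measured by HTRF (ex 320 nm; em 665 and 620 nm) after 24 hr antibody incubation. Compounds, 15 concentrations, 0.76% DMSO, were applied to CHO-K1 cells for 3hr at 37C before lysis.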

[7] = qHTS assay to identify small molecule agonists of the hypoxia (HIF-1) signaling pathway (AID 1224846; active means well fitted activation curve with a large enough effect in the signal ratio in the repeat runs, not every such curve was filed as active; the % refers to the signal ratio)
Method in brief: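 Steps: seed ME-180 HRE-bla cells (2,000/well, 0.5% dialyzed FBS); incubate 5 hrs at 37C; pin-transfer compounds or DMSO; incubate 17 hrs; add LiveBLAzer B/G substrate CCF4-AM; measure reporter activation by FRET.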

[8] = qHTS assay to identify small molecule agonists of H2AX - cell viability counter screen (AID 1224847; calls by dose curve; further: top concentration of the series differs between compounds; nearly all actives have a fitted effect of over 30% in size)
Method in brief: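 Compounds tested at 15 concentrations were incubated 3 hr at 37C with wild-type CHO-K1 cells; cellular ATP-based luminescence (CellTiter-Glo) indicated viability.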

[9] = qHTS RealTime-Glo MT Cell Viability Assay in HepG2 cells - 24 hour (AID 1224867); further: nearly all actives have a fitted effect of over 50% in size
Method in brief: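 HepG2 cells were seeded at 600 cells/well together with NanoLuc luciferase and a cell-permeant prosubstrate, preincubated 5 h at 37 C/5% CO2, then pin-dosed with compounds in DMSO. Nonlytic luminescence from viable cells was read at each time point.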

[10] = A CellTox Green Cytotoxicity Assay to monitor cytotoxicity in HEK293 cells - 0 hour (AID 1224869); further: nearly all actives have a fitted effect of over 50% in size
Method in brief: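 Cytotoxicity was tracked continuously in HEK293 cells by a DNA-binding dye excluded from viable cells. Compounds were transferred in DMSO 5 h after seeding; fluorescence was recorded at intervals up to 40 h.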

[11] = qHTS RealTime-Glo MT Cell Viability Assay in HepG2 cells - 40 hour (AID 1224870); further: nearly all actives have a fitted effect of over 50% in size
Method in brief: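 Real-time viability: cells seeded at 600 per well together with NanoLuc and cell-permeant prosubstrate, compounds added after 5 h incubation. Luminescence tracked at 0, 8, 16, 24, 32 and 40 h of exposure.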

[12] = target: Thyrotropin receptor (Homo sapiens) (UniProt P16473); assay: qHTS assay to identify small molecule agonists of the thyroid stimulating hormone receptor (TSHR) signaling pathway (AID 1224843; calls by dose curve; further: nearly all actives have a fitted effect of over 45% in size)
Chain of Thyrotropin receptor (Homo sapiens) (P16473 whole entry, looked up): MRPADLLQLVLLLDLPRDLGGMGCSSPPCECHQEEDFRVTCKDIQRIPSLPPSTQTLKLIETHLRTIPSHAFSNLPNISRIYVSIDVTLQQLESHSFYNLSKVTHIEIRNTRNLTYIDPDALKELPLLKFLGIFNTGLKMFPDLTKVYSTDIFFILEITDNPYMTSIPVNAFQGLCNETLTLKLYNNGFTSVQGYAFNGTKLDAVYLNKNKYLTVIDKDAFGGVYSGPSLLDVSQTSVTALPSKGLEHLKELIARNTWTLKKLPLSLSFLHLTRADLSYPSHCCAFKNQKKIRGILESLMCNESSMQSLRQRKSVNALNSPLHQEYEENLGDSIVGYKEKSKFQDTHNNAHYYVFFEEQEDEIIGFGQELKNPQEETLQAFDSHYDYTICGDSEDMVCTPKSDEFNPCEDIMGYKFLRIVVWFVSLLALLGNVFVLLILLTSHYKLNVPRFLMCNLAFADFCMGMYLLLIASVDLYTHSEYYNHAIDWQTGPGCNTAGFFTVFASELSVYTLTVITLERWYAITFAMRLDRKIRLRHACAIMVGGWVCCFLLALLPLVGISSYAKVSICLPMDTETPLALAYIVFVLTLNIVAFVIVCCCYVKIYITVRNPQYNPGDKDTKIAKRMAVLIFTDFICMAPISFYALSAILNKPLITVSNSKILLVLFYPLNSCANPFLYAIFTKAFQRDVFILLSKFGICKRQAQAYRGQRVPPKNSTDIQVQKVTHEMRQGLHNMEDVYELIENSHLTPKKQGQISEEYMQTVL
Method in brief: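 Screening of the Tox21 10K collection used HEK293 cells engineered with TSHR at 800 cells per well. After a 30-min room-temperature compound exposure, HTRF cAMP reagents were added and fluorescence recorded 1 h later.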

[13] = qHTS RealTime-Glo MT Cell Viability Assay in HEK293 cells - 32 hour (AID 1224868)
Method in brief: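 HEK293 cells were seeded at 600 cells/well together with NanoLuc luciferase and cell-permeant prosubstrate, preincubated 5 h at 37 C/5% CO2, then given compound in DMSO by pintool. Luminescence from viable-cell prosubstrate reduction was read repeatedly over 40 h.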

[14] = qHTS assay to identify small molecule antagonists of the estrogen related receptor signaling pathway with the pleiotropic PPARgamma coactivator (PGC) from Tox21 10K library (AID 1224841; call rule not given here)
Method in brief: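 Antagonism in this quantitative HTS is taken from loss of luciferase signal in PGC/ERR cells. Cells (2,000/well) are treated with compounds in DMSO after a 6 h settling period and read by One-Glo luminescence after 18 h.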

[15] = qHTS assay to identify small molecule agonists of the estrogen related receptor signaling pathway with the pleiotropic PPARgamma coactivator (PGC) from Tox21 10K library (AID 1224842); further: nearly all actives have a fitted effect of over 15% in size
Method in brief: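 Luminescence from One-Glo (30 min, room temperature) measured after PGC/ERR cells had 18 h at 37 C with pinned compound (23 nL in DMSO). Cells had been seeded at 2,000 per well and pre-incubated 6 h.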

[16] = qHTS assay to identify small molecule antagonists of the estrogen related receptor (ERR) signaling pathway from Tox21 library (AID 1224848); further: nearly all actives have a fitted effect of over 50% in size
Method in brief: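 Antagonist-mode screen of the Tox21 10K library in an NTP-provided ERR reporter cell line; 18 h compound exposure at 37 C, luminescence measured with ONE-Glo.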

[17] = qHTS assay to identify small molecule agonists of the estrogen related receptor (ERR) signaling pathway from Tox21 library (AID 1224849; calls by dose curve; further: nearly all actives have a fitted effect of over 15% in size)
Method in brief: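 Agonist signal is luciferase luminescence from an ERR reporter cell line treated 18 h at 37 C with DMSO-dissolved compounds, read 30 min after ONE-Glo addition at room temperature.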

[18] = target: Nuclear receptor subfamily 1 group I member 3 (Homo sapiens) (UniProt Q14994); assay: qHTS assay to identify small molecule antagonists of the constitutive androstane receptor (CAR) signaling pathway (AID 1224838); further: nearly all actives have a fitted effect of over 40% in size
Chain of Nuclear receptor subfamily 1 group I member 3 (Homo sapiens) (Q14994 whole entry, looked up): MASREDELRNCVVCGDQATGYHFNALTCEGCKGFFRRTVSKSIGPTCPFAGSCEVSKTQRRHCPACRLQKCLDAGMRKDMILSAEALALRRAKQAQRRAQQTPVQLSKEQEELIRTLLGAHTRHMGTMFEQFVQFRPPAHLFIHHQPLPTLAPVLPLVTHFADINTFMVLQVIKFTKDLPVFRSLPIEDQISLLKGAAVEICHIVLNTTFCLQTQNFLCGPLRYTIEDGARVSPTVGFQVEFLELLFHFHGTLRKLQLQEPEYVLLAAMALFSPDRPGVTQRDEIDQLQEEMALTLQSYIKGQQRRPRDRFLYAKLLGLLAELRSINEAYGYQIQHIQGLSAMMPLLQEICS
Method in brief: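 Compounds were titrated across 15 concentrations onto HepG2 cells double-stably expressing hCAR and a CYP2B6-2.2kb reporter, together with 50 nM CITCO (final). After 24 h at 37 C, luciferase activity was measured by luminescence.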

[19] = target: Nuclear receptor subfamily 1 group I member 3 (Homo sapiens) (UniProt Q14994); assay: qHTS assay to identify small molecule agonists of the constitutive androstane receptor (CAR) signaling pathway (AID 1224839);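 further: HepG2 cells stably carrying human CAR and a CYP2B6 luciferase reporter; series mostly up to about 92 µM; nearly all actives have a fitted effect of over 15% in size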
Method in brief: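 Compounds tested at 15 concentrations on HepG2 cells stably harbouring hCAR and CYP2B6-2.2kb reporter constructs, co-treated with PK11195 (0.75 uM final), 24 h at 37 C; luminescent reporter signal quantified.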

[20] = target: Luciferin 4-monooxygenase (Photinus pyralis) (UniProt P08659); assay: qHTS assay to identify small molecule inhibitors of firefly luciferase (AID 1224835); further: series mostly up to about 120 µM; nearly all actives have a fitted effect of over 25% in size
Chain of Luciferin 4-monooxygenase (Photinus pyralis) (P08659 whole entry, looked up): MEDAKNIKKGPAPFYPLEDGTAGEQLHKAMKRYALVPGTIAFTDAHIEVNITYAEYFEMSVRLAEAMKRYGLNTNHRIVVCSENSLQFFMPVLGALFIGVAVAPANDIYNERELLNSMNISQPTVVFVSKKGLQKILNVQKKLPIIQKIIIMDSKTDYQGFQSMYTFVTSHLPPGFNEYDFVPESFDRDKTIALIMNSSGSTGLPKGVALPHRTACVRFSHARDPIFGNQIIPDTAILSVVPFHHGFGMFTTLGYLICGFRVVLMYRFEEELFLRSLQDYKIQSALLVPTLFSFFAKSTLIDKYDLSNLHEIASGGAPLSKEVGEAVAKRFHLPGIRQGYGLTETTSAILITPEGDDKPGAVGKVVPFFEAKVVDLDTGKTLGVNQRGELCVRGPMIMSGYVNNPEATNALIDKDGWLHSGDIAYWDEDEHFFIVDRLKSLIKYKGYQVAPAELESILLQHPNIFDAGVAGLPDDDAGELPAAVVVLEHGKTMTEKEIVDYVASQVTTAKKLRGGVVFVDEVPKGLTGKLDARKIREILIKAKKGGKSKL
Method in brief: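 Inhibition of purified Photinus luciferase is measured by luminescence. Substrate levels (D-luciferin, ATP) sit at their KM values. Each compound is tested in a concentration series.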
On the % scale 0 is the no-effect control and ±100 the full control effect.

CCCC(=O)O[C@]1(C(=O)CC)CC[C@H]2[C@@H]3CCC4=CC(=O)CC[C@]4(C)[C@H]3[C@@H](O)C[C@@]21C
active: Potency [5] 19 µM
inactive: Potency [1] | outcome [2] | outcome [3] | outcome [4] | Potency [6] | outcome [7] | outcome [8] | outcome [9] | outcome [10] | Potency [11]

CC1(C)[C@@H]2CC[C@@]1(C)[C@H](O)C2
inactive: Potency [1] | outcome [2] | outcome [3] | outcome [4] | Potency [12] | Potency [5] | Potency [6] | outcome [7] | outcome [8] | outcome [9] | Potency [13] | Potency [11]

CC(CO)(CO)[N+](=O)[O-]
inactive: Potency [1] | outcome [2] | outcome [3] | outcome [4] | Potency [12] | Potency [5] | Potency [6] | outcome [7] | outcome [8] | outcome [9] | Potency [13] | Potency [11]

Cc1ccc(C(=O)Nc2ccc(S(=O)(=O)O)c3cc(S(=O)(=O)O)cc(S(=O)(=O)O)c23)cc1NC(=O)c1cccc(NC(=O)Nc2cccc(C(=O)Nc3cc(C(=O)Nc4ccc(S(=O)(=O)O)c5cc(S(=O)(=O)O)cc(S(=O)(=O)O)c45)ccc3C)c2)c1
inactive: Potency [1] | outcome [2] | outcome [3] | Potency [14] | Potency [15] | Potency [12] | Potency [5] | Potency [6] | outcome [7] | outcome [8] | Potency [16] | outcome [17] | outcome [9] | Potency [13] | Potency [11]

CC(=O)c1cnccn1
inactive: Potency [1] | outcome [2] | outcome [3] | Potency [18] | Potency [19] | Potency [12] | Potency [5] | Potency [6] | outcome [7] | outcome [8] | outcome [9] | Potency [13] | outcome [10] | Potency [11]

CC(C)(CCC(=O)O)C(=O)O
inactive: Potency [1] | outcome [2] | outcome [3] | Potency [18] | Potency [19] | outcome [4] | Potency [5] | outcome [7] | outcome [8] | outcome [9] | Potency [13] | outcome [10] | Potency [11]

CCN[C@@H]1C[C@H](N)[C@@H](OC2OC(CN)=CCC2N)[C@H](O)[C@H]1O[C@H]1OC[C@](C)(O)[C@H](NC)[C@H]1O (stereo not given in full)
inactive: viability change, negative = cytotoxic [1] 5.78% [at 0.349 µM] | viability change, negative = cytotoxic [2] 2.22% [at 0.349 µM] | activity change, negative = cytotoxicity [3] 0.22% [at 0.349 µM] | activity change, negative = cytotoxicity [5] 3.33% [at 0.29 µM] | activation (H2AX phosphorylation) [6] -3.19% [at 0.582 µM] | activity change, negative = cytotoxicity [8] 4.57% [at 0.582 µM] | activity change, negative = cytotoxicity [9] 1.48% [at 0.29 µM] | activity change, negative = cytotoxic [13] 4.65% [at 0.29 µM] | cytotoxicity [10] 3.58% [at 0.29 µM] | activity change, negative = cytotoxic [11] 1.76% [at 0.29 µM]

COCCOC[C@H](CC1(C(=O)NC2CCC(C(=O)O)CC2)CCCC1)C(=O)Oc1ccc2c(c1)CCC2 (stereo not given in full)
inactive: Potency [20] | outcome [2] | outcome [3] | Potency [18] | Potency [19] | outcome [4] | Potency [14] | Potency [15] | Potency [5] | Potency [6] | outcome [7] | outcome [8] | Potency [16] | outcome [17] | Potency [13] | outcome [10] | Potency [11]

Cc1c(N)c(=O)n(-c2ccccc2)n1C
inactive: Potency [1] | outcome [2] | outcome [3] | outcome [4] | Potency [12] | Potency [5] | Potency [6] | outcome [8] | outcome [9] | Potency [13] | outcome [10] | Potency [11]

CC1=NN(c2cc(S(=O)(=O)O)ccc2Cl)C(=O)C1N=Nc1ccccc1 (stereo not given)
inactive: Potency [18] | Potency [19] | Potency [12] | Potency [5] | outcome [7] | outcome [8] | outcome [9] | Potency [13] | Potency [11]
active: Potency [1] 48.6 µM

CN(C)CCCN(C)CCCN(C)C
inactive: Potency [1] | outcome [2] | outcome [3] | outcome [4] | Potency [12] | Potency [5] | Potency [6] | outcome [7] | outcome [8] | outcome [9] | Potency [13] | outcome [10] | Potency [11]

CC(=O)NC(=O)c1ccccc1O
inactive: Potency [1] | outcome [2] | outcome [3] | outcome [4] | Potency [12] | Potency [5] | outcome [7] | outcome [8] | outcome [9] | Potency [13] | Potency [11]

C=CCCCCCCCCC(=O)OCC
inactive: Potency [1] | outcome [2] | outcome [3] | Potency [18] | Potency [19] | Potency [14] | Potency [15] | Potency [12] | Potency [5] | Potency [6] | outcome [7] | outcome [8] | Potency [16] | outcome [17] | outcome [9] | Potency [13] | outcome [10] | Potency [11]

CNCCO
inactive: Potency [1] | outcome [2] | outcome [3] | Potency [12] | Potency [5] | Potency [6] | outcome [7] | outcome [9] | Potency [13] | outcome [10] | Potency [11]

CCC(C)(CN(C)C)OC(=O)c1ccccc1 (stereo not given)
inactive: Potency [1] | outcome [2] | outcome [3] | outcome [4] | Potency [5] | Potency [6] | outcome [8] | outcome [9] | Potency [13] | outcome [10] | Potency [11]

CCOC(=O)COc1cc(-n2ncc(C(F)(F)F)c(C)c2=O)c(F)cc1Cl
inactive: Potency [1] | outcome [2] | outcome [3] | Potency [18] | Potency [19] | outcome [4] | Potency [5] | outcome [7] | outcome [8] | outcome [9] | Potency [13] | Potency [11]

CCNS(=O)(=O)c1ccc(C)cc1
inactive: Potency [1] | outcome [2] | outcome [3] | outcome [4] | Potency [5] | Potency [6] | outcome [7] | outcome [8] | Potency [13] | outcome [10] | Potency [11]

O=C(c1ccccc1O)c1ccccc1O
inactive: outcome [2] | outcome [3] | Potency [18] | Potency [19] | outcome [4] | Potency [12] | Potency [5] | outcome [7] | outcome [8] | outcome [9] | outcome [10] | Potency [11]
